# Experimental data reported in PubChem BioAssay (NCATS).
# Values joined by “and” are separate entries in the source; they are usually repeats but may differ in a detail not shown here. Equal entries are not always repeated. Values without a mark were called inactive. Results filed as inconclusive are left out. Active and inactive are the calls of the source. Unless noted, calls come from the whole dose curve; as a rule, active = well fitted curve in the direction sought with a large enough effect; inconclusive = small, poorly fitted or top-dose-only effect, or another doubt; inactive = no such curve, though single readings can be large; an effect the other way counts as inactive or inconclusive.
# Experiments:
# [1] = qHTS assay to identify inhibitors of the type 1 interferon - major histocompatibility complex class I in skeletal muscle: Counter screen cell viability and HiBit confirmation (AID 1347412); conditions: iHSKM muscle cells + IFN-b, HiBiT or CellTiter-Glo, 24 h; note: nearly all actives have a fitted effect of over 60% in size; note: potency is the fitted concentration of half-maximal effect; for activity change, negative = inhibition: % is set by controls: 0 for no effect and ±100 for the full control effect
# Outline: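 Duplicate plates, pinned identically: one read for HiBiT-tagged endogenous HLA-B luminescence, the other for ATP-content viability via CellTiter Glo. Cells were genome-engineered human myoblasts given 4 ng/ml IFN-b; compounds 12-pt, 1:3 from 46 uM final; 24 hr exposure.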
# [2] = Drug repurposing screens with cells derived from glioblastoma tumor samples (AID 1345199); conditions: GBM patient neurospheres viability, ATP luminescence, 48 h; for Potency: tumour line A; note: potency is the fitted concentration of half-maximal effect; for activity, negative = cell killing: % is set by controls: 0 for no effect and ±100 for the full control effect; for all read-outs here: nearly all actives have a fitted effect of over 40% in size
# Outline: (§1)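 Primary testing used CD133+ neurospheres from four GBM patients, seven concentrations, 48 h exposure and ATP-based viability; confirmation added three slower-growing patient lines.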
# astro = assay: as above; conditions: viability, ATP luminescence, 48 h; series mostly up to 45.9 µM
# Outline: as §1
# [3] = target: Nuclear receptor subfamily 1 group I member 2 (Rattus norvegicus) (UniProt Q9R1A7); assay: qHTS assay for small molecule activators of the rat pregnane X receptor (rPXR) signaling pathway (AID 651751; call rule not given here; note: 0% is about no effect); conditions: rPXR reporter cells, luciferase (One-Glo), 24 h
# [4] = qHTS assay for small molecule activators of the human pregnane X receptor (PXR) signaling pathway (AID 720659; call rule not given here; note: 0% is about no effect); conditions: DPX-2 HepG2 CYP3A4-luciferase, 24 h; series mostly up to 92.3 µM
# [5] = at 45.9 µM (top of the series), tumour line B
# [6] = at 45.9 µM (top of the series), tumour line D
# [7] = at 46.1 µM (top of the series), tumour line C
# Nuclear receptor subfamily 1 group I member 2 (Rattus norvegicus), sequence (Q9R1A7 whole entry, looked up): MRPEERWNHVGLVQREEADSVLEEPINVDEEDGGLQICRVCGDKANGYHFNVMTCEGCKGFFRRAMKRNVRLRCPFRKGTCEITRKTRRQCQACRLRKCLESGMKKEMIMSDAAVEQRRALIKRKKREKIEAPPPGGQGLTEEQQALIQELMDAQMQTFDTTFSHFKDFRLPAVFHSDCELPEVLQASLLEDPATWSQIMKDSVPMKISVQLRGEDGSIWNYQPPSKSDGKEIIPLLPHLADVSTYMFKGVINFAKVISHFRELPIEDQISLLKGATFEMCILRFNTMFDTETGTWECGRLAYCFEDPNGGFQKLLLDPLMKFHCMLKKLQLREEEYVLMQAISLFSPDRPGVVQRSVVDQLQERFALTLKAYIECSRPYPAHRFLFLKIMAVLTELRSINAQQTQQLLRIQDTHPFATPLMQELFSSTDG
structure (smiles),measurement,setting,value
NC(=O)c1cnc(N[C@@H]2CCCC[C@@H]2N)nc1Nc1cccc(-n2nccn2)c1,"activity change, negative = inhibition","[1]; Viability, at 45.9 µM (top of the series)",-17.1%
COCCNCc1ccc(-c2cc3nccc(Oc4ccc(NC(=O)C5(C(=O)Nc6ccc(F)cc6)CC5)cc4F)c3s2)nc1,Potency,[1]; Viability,31.3 µM (active)
CC1(C)S[C@@H]2[C@H](NC(=O)[C@H](N)c3ccccc3)C(=O)N2[C@H]1C(=O)OCOC(=O)[C@@H]1N2C(=O)C[C@H]2S(=O)(=O)C1(C)C,"activity, negative = cell killing",[2]; [5],-6.39%
same,"activity, negative = cell killing",[2]; [6],-14.9%
same,"activity, negative = cell killing",[2]; [7],-15.8%
same,Potency,astro,inactive
N[C@@H](C(=O)N[C@H]1C(=O)N2C(C(=O)O)=C(Cl)CC[C@H]12)c1ccccc1,"activity, negative = cell killing",[2]; [5],3.07%
same,"activity, negative = cell killing",[2]; [6],-6.14%
same,"activity, negative = cell killing",[2]; [7],-12.4%
same,Potency,astro,inactive
NCCC(=O)[N-][C@@H](Cc1cnc[nH]1)C(=O)O.[Zn],"activity, negative = cell killing",[2]; [5],-11.4%
same,"activity, negative = cell killing",[2]; [6],-14.7%
same,"activity, negative = cell killing",[2]; [7],0.418%
same,Potency,astro,inactive
Cc1ccc(C(=O)Nc2ccc(CN3CCN(C)CC3)c(C(F)(F)F)c2)cc1C#Cc1cnc2[nH]ncc2c1,Potency,[1]; HiBiT,0.394 µM (active)
CO[C@H]1C[C@H](O[C@H]2[C@H](C)O[C@@H](O[C@@H]3/C(C)=C/C[C@@H]4C[C@@H](C[C@]5(C=C[C@H](C)[C@@H](C6CCCCC6)O5)O4)OC(=O)[C@@H]4C=C(C)[C@@H](O)[C@H]5OC/C(=C\C=C\[C@@H]3C)[C@]54O)C[C@@H]2OC)O[C@@H](C)[C@@H]1O,Potency,astro,17.8 µM (active)
N#Cc1ccnc(Nc2cc(C3CCN(C4COC4)CC3)cc(N3CCC(F)(F)C3)n2)c1,Potency,[1]; HiBiT,3.52 µM (active)
COc1cc(C[C@@H]2NCCc3cc(O)c(O)cc32)cc(OC)c1OC,"activity, negative = cell killing",[2]; [5],13.6%
same,"activity, negative = cell killing",[2]; [6],-12.2%
same,"activity, negative = cell killing",[2]; [7],-8.42%
same,Potency,astro,inactive
CCOc1ccc(N=C(C)Nc2ccc(OCC)cc2)cc1,"activity, negative = cell killing",[2]; [5],-12.2%
same,"activity, negative = cell killing",[2]; [7],-2.07%
same,Potency,[2],11.2 µM (active)
same,Potency,astro,inactive
Cc1ccc(/C(=C\CN2CCCC2)c2cccc(/C=C/C(=O)O)n2)cc1,"activity, negative = cell killing",[2]; [7],-12.4%
same,Potency,[2],35.5 µM (active)
same,Potency,astro,22.4 µM (active)
NC(=O)c1ccccc1Nc1ccnc(Nc2cccc(O)c2)n1,Potency,[1]; HiBiT,4.97 µM (active)
CC(C)(C)CC(=O)OCC(=O)[C@@]12OC(C)(C)O[C@@H]1C[C@H]1[C@@H]3CCC4=CC(=O)C=C[C@]4(C)[C@@]3(F)[C@@H](O)C[C@@]12C,"activity, negative = cell killing",[2]; [5],-19.8%
same,"activity, negative = cell killing",[2]; [7],-0.929%
same,Potency,astro,inactive
O=C(O)c1cccc(/C=C2/C[C@@H]3[C@@H](/C=C/[C@@H](O)C4CCCCC4)[C@H](O)C[C@@H]3O2)c1,"activity, negative = cell killing",[2]; [5],-4.9%
same,"activity, negative = cell killing",[2]; [6],-11.8%
same,"activity, negative = cell killing",[2]; [7],-8.79%
same,Potency,astro,inactive
CC1=C(C(=O)OCCN(Cc2ccccc2)c2ccccc2)C(c2cccc([N+](=O)[O-])c2)C(P2(=O)OCC(C)(C)CO2)=C(C)N1 (configuration not stated),"activity, negative = cell killing",[2]; [5],19%
same,Potency,astro,inactive
CCCCCCCCCCCCCCCC(=O)OC[C@H](O)[C@H]1OC(=O)C(O)=C1O,"activity, negative = cell killing",[2]; [5],-21.6%
same,"activity, negative = cell killing",[2]; [6],-24.1%
same,Potency,astro,inactive
CCC(C)[C@H]1O[C@]2(C=C[C@@H]1C)C[C@@H]1C[C@@H](C/C=C(\C)[C@@H](O[C@H]3C[C@H](OC)[C@@H](O[C@H]4C[C@H](OC)[C@H](NC(C)=O)[C@H](C)O4)[C@H](C)O3)[C@@H](C)/C=C/C=C3\CO[C@@H]4[C@H](O)C(C)=C[C@@H](C(=O)O1)[C@]34O)O2 (some centres not stated),Potency,astro,6.31 µM (active) and 20 µM (active)
CCCCCCCC/C=C\CCCCCCCC(=O)OC[C@@H](O)[C@H]1OC[C@H](O)[C@H]1O,"activity, negative = cell killing",[2]; [5],-4.65%
same,"activity, negative = cell killing",[2]; [6],1.42%
same,Potency,astro,inactive
same,max response,[3],1.88%
same,outcome,[4],inactive
